# PubChem BioAssay AID1159580 (chemical genetic matrix, 2015)
# Several values for one entry are separate records, joined by “and”; a condition that tells them apart may be missing. Equal entries are not always repeated. About 2,000 (36%) of roughly 5,500 compounds were called active. Roughly 18% stayed inconclusive and do not appear here. Cut-off read from the data, not from the text of the source: active = normalized growth mostly below about 0.91 (no sharp cut-off); inconclusive = no clear call, values can overlap the other calls; inactive = mostly above about 0.92. Some of the results follow.
# Test: chemical genetic growth profiling, strain panel (AID 1159580);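 note: tested at 20 µM; growth read once vehicle control cultures reached saturation at 30 °C; 1 = growth at the plate median or of vehicle wells; lower values mean less growth of the strain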
# Details: S. cerevisiae deletion strains, growth OD
smiles,measurement,setting,value
CN(Cc1cnc2nc(N)nc(N)c2n1)c1ccc(C(=O)NC(CCC(=O)O)C(=O)O)cc1 (stereo unspecified),normalized growth,"locus YAL021C, strain ccr4, stronger effect = lower value",0.958 (inactive)
same,normalized growth,"locus YAL026C, strain drs2, stronger effect = lower value",0.911 (inactive)
same,normalized growth,"locus YAL030W, strain snc1, stronger effect = lower value",0.945 (inactive)
same,normalized growth,"locus YAL040C, strain CLN3, stronger effect = lower value",1.09 (inactive)
same,normalized growth,"locus YBL061C, strain skt5, stronger effect = lower value",0.927 (inactive)
same,normalized growth,"locus YBR009C, strain hhf1, stronger effect = lower value",0.888 (active)
same,normalized growth,"locus YBR021W, strain FUR4, stronger effect = lower value",0.958 (inactive)
same,normalized growth,"locus YBR023C, strain chs3, stronger effect = lower value",0.911 (active)
same,normalized growth,"locus YBR171W, strain sec66, stronger effect = lower value",0.94 (inactive)
same,normalized growth,"locus YBR229C, strain ROT2, stronger effect = lower value",0.987 (inactive)
same,normalized growth,"locus YBR231C, strain swc5, stronger effect = lower value",0.931 (inactive)
same,normalized growth,"locus YBR279W, strain paf1, stronger effect = lower value",0.962 (inactive)
same,normalized growth,"locus YCL011C, strain gbp2, stronger effect = lower value",0.857 (active)
same,normalized growth,"locus YCL016C, strain dcc1, stronger effect = lower value",0.867 (active)
same,normalized growth,"locus YCL029C, strain bik1, stronger effect = lower value",0.988 (inactive)
same,normalized growth,"locus YCL061C, strain MRC1 (second series), stronger effect = lower value",1.01 (inactive)
same,normalized growth,"locus YCL061C, strain MRC1, stronger effect = lower value",0.891 (active)
same,normalized growth,"locus YCL069W, strain vba3, stronger effect = lower value",0.948 (inactive)
same,normalized growth,"locus YCR088W, strain abp1, stronger effect = lower value",0.954 (inactive)
same,normalized growth,"locus YDL005C, strain med2, stronger effect = lower value",0.997 (inactive)
same,normalized growth,"locus YDL035C, strain GPR1, stronger effect = lower value",0.975 (inactive)
same,normalized growth,"locus YDL040C, strain nat1, stronger effect = lower value",0.959 (inactive)
same,normalized growth,"locus YDL074C, strain BRE1, stronger effect = lower value",0.963 (inactive)
same,normalized growth,"locus YDL101C, strain DUN1, stronger effect = lower value",0.997 (inactive)
same,normalized growth,"locus YDL134C, strain PPH21, stronger effect = lower value",1 (inactive)
same,normalized growth,"locus YDL185W, strain tfp1, stronger effect = lower value",0.141 (active)
same,normalized growth,"locus YDL192W, strain arf1, stronger effect = lower value",0.95 (inactive)
same,normalized growth,"locus YDR001C, strain nth1, stronger effect = lower value",0.933 (inactive)
same,normalized growth,"locus YDR069C, strain doa4, stronger effect = lower value",0.955 (inactive)
same,normalized growth,"locus YDR101C, strain arx1, stronger effect = lower value",0.994 (inactive)
same,normalized growth,"locus YDR137W, strain rgp1, stronger effect = lower value",0.907 (inactive)
same,normalized growth,"locus YDR150W, strain NUM1, stronger effect = lower value",0.974 (inactive) and 0.986 (inactive)
same,normalized growth,"locus YDR159W, strain sac3, stronger effect = lower value",0.978 (inactive)
same,normalized growth,"locus YDR162C, strain NBP2, stronger effect = lower value",0.982 (inactive)
same,normalized growth,"locus YDR195W, strain ref2",1.01 (inactive)
same,normalized growth,"locus YDR297W, strain sur2, stronger effect = lower value",0.955 (inactive)
same,normalized growth,"locus YDR318W, strain mcm21, stronger effect = lower value",0.994 (inactive)
same,normalized growth,"locus YDR334W, strain swr1, stronger effect = lower value",0.881 (active)
same,normalized growth,"locus YDR335W, strain msn5, stronger effect = lower value",0.97 (inactive)
same,normalized growth,"locus YDR388W, stronger effect = lower value",1 (inactive)
same,normalized growth,"locus YDR392W, strain spt3, stronger effect = lower value",0.951 (inactive)
same,normalized growth,"locus YDR502C, strain sam2, stronger effect = lower value",0.967 (inactive)
same,normalized growth,"locus YEL003W, strain gim4, stronger effect = lower value",0.967 (inactive)
same,normalized growth,"locus YEL037C, strain rad23, stronger effect = lower value",0.902 (active)
same,normalized growth,"locus YEL061C, strain CIN8 (second series), stronger effect = lower value",0.944 (inactive)
same,normalized growth,"locus YEL061C, strain CIN8, stronger effect = lower value",0.962 (inactive)
same,normalized growth,"locus YER002W, strain NOP16, stronger effect = lower value",0.971 (inactive)
same,normalized growth,"locus YER015W, strain faa2, stronger effect = lower value",0.958 (inactive)
same,normalized growth,"locus YER016W, strain bim1, stronger effect = lower value",0.965 (inactive)
same,normalized growth,"locus YER110C, stronger effect = lower value",0.985 (inactive)
same,normalized growth,"locus YER111C, strain swi4, stronger effect = lower value",0.962 (inactive)
same,normalized growth,"locus YER155C, strain BEM2 (second series), stronger effect = lower value",0.892 (inactive)
same,normalized growth,"locus YER155C, strain BEM2, stronger effect = lower value",0.976 (inactive)
same,normalized growth,"locus YER167W, strain BCK2, stronger effect = lower value",0.958 (inactive)
same,normalized growth,"locus YFR010W, strain ubp6, stronger effect = lower value",0.942 (inactive)
same,normalized growth,"locus YGL078C, strain dbp3, stronger effect = lower value",0.32 (active)
same,normalized growth,"locus YGL086W, strain mad1, stronger effect = lower value",1 (inactive)
same,normalized growth,"locus YGL167C, strain pmr1, stronger effect = lower value",0.942 (inactive)
same,normalized growth,"locus YGL173C, strain kem1, stronger effect = lower value",0.96 (inactive)
same,normalized growth,"locus YGL227W, strain vid30, stronger effect = lower value",0.922 (inactive)
same,normalized growth,"locus YGL240W, strain doc1, stronger effect = lower value",0.967 (inactive)
same,normalized growth,"locus YGL248W, strain PDE1, stronger effect = lower value",0.994 (inactive)
same,normalized growth,"locus YGL253W, strain hxk2, stronger effect = lower value",0.934 (inactive)
same,normalized growth,"locus YGR135W, strain pre9, stronger effect = lower value",0.933 (inactive)
same,normalized growth,"locus YGR252W, strain gcn5, stronger effect = lower value",1.02 (inactive)
same,normalized growth,"locus YHR013C, strain ard1, stronger effect = lower value",0.938 (inactive)
same,normalized growth,"locus YHR027C, strain rpn1, stronger effect = lower value",0.945 (inactive)
same,normalized growth,"locus YHR030C, strain SLT2, stronger effect = lower value",0.946 (inactive) and 0.147 (active)
same,normalized growth,"locus YHR079C, strain IRE1 (second series), stronger effect = lower value",0.988 (inactive)
same,normalized growth,"locus YHR079C, strain IRE1, stronger effect = lower value",0.188 (active)
same,normalized growth,"locus YHR094C, strain hxt1, stronger effect = lower value",1 (inactive)
same,normalized growth,"locus YHR129C, strain ARP1, stronger effect = lower value",0.982 (inactive)
same,normalized growth,"locus YHR142W, strain chs7, stronger effect = lower value",0.86 (active)
same,normalized growth,"locus YHR200W, strain rpn10, stronger effect = lower value",0.959 (inactive)
same,normalized growth,"locus YIL066C, strain RNR3, stronger effect = lower value",1 (inactive)
same,normalized growth,"locus YIL073C, strain SPO22, stronger effect = lower value",0.95 (inactive)
same,normalized growth,"locus YIL125W, strain kgd1, stronger effect = lower value",0.278 (active)
same,normalized growth,"locus YIR030C, strain dcg1, stronger effect = lower value",0.975 (inactive)
same,normalized growth,"locus YJL092W, strain hpr5, stronger effect = lower value",0.818 (active)
same,normalized growth,"locus YJL095W, strain BCK1 (second series), stronger effect = lower value",0.964 (inactive)
same,normalized growth,"locus YJL095W, strain BCK1, stronger effect = lower value",0.993 (inactive) and 0.152 (active)
same,normalized growth,"locus YJL115W, strain asf1, stronger effect = lower value",0.845 (active)
same,normalized growth,"locus YJL129C, strain trk1, stronger effect = lower value",0.89 (inactive)
same,normalized growth,"locus YJL134W, strain LCB3, stronger effect = lower value",0.992 (inactive)
same,normalized growth,"locus YJL154C, strain vps35, stronger effect = lower value",0.96 (inactive)
same,normalized growth,"locus YJL164C, strain tpk1, stronger effect = lower value",0.96 (inactive)
same,normalized growth,"locus YJL166W, strain qcr8, stronger effect = lower value",0.94 (inactive)
same,normalized growth,"locus YJL168C, strain set2, stronger effect = lower value",1 (inactive)
same,normalized growth,"locus YJL187C, strain SWE1 (second series), stronger effect = lower value",0.99 (inactive)
same,normalized growth,"locus YJL187C, strain SWE1, stronger effect = lower value",0.953 (inactive)
same,normalized growth,"locus YJR043C, strain POL32, stronger effect = lower value",0.98 (inactive)
